Measurements as given in PubChem BioAssay AID504819 (NMMLSC, 2011).
This is one part of the list. Unmarked numbers belong to inactive results.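 The calls were made as follows: active = compounds quenching the bead-bound labeled aptamer, with fluorescence dropping by more than 37 kMESF over the dose range; inactive = the rest.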

Experiment: fluorescence quenching of FAM-labeled RNA aptamer, dose response, artefact control for GRK2 aptamer inhibitor project, biochemical, flow cytometry, cherry pick 2 (AID 504819)
Conditions: Streptavidin beads, active compounds read high

Q: With `O=C(CCS(=O)(=O)c1ccc(Br)cc1)NCCc1ccc(Cl)cc1` as the compound, how does the change in fluorescence (kMESF span) read?
A: The change in fluorescence (kMESF span) was 2.5 kMESF.

Q: Which change in fluorescence (kMESF span) does the source give for `COc1ccc(Cl)cc1NC(=O)CCS(=O)(=O)c1ccc(Br)cc1` here?
A: Its change in fluorescence (kMESF span) is 1.4 kMESF.
